Screening results from PubChem.
HCV inhibitor: blocks hepatitis C virus; Huh7.5.1 HCVcc-Cre infection, luciferase reporter, 44 h; Potency, µM (top dose mostly 41.8 µM), for inactives: at the top dose activity change, negative = inhibition, most hits filed as inhibitors; actives 3.4% (n = 340,000); AID 651820; active = well fitted inhibition curve with a large enough effect; inconclusive = small, poorly fitted or top-dose-only effect, or another doubt; inactive = no such curve, though single readings can be large or run the other way; also: potency is read from the fitted curve at half-maximal effect; % is scaled to controls: 0 for no effect and ±100 for the full control effect
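HCVcc-Cre virus at an moi near 0.5 was added right after compound to cells cultured 4 h from seeding (1,000 cells/well). Luciferase activity was determined 44 h later, 15 min after substrate addition at RT.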
FMDV antiviral: foot and mouth disease virus antiviral activity; FMDV antiviral cell-based qHTS; Potency, µM (titrated, usually from 57.9 µM), without a hit: at the top dose activity change, negative = inhibition, hits mostly inhibitors; actives 1.2% (n = 410,000); AID 1159524; calls by dose curve; tested in HEK293T cells; also: read-out not given here; potency is read from the fitted curve at half-maximal effect; % is scaled to controls: 0 for no effect and ±100 for the full control effect; nearly all actives have a fitted effect of over 45% in size
Lassa entry inh: Lassa virus entry inhibition; Potency, µM (highest dose often 37.9 µM), for the others: top-dose activity change, negative = inhibition, actives largely listed as inhibitors; actives 1.2% (n = 300,000); Lassa virus pseudotype entry inhibition, cell reporter; AID 540256; calls by dose curve; tested in HEK293 cells; also: potency is read from the fitted curve at half-maximal effect; % is scaled to controls: 0 for no effect and ±100 for the full control effect; nearly all actives have a fitted effect of over 50% in size
Cycloheximide cs: affects cycloheximide protein synthesis inhibition readout, counter-screen; cell reporter, cycloheximide protein synthesis inhibition counterscreen; max response, %; actives 12% (n = 300,000); in the data active = max response mostly above about 13%, no sharp cut-off; inactive = mostly below about 14%; also: read at 38.3 µM for the half of the compounds with a filed dose; 0% is about no effect
Shiga toxin inh: inhibitors of Shiga toxin in Vero cells; Vero cells, Shiga toxin protein synthesis inhibition reporter; inhibition, % at 38.7 µM; actives 9.2% (n = 290,000); AID 2315; in the data active = inhibition mostly above about 28%, no sharp cut-off; inactive = mostly below about 43%; also: 0% is about no effect
MARV entry inh: blocks Marburg virus binding to or entry into cells; Potency, µM (doses to about 37.8 µM), without a hit: top-dose activity change, negative = inhibition, most hits filed as inhibitors; Marburg virus pseudotyped entry inhibition, cell reporter; actives 1.8% (n = 300,000); calls by dose curve; tested in HEK293 cells; also: potency is read from the fitted curve at half-maximal effect; % is scaled to controls: 0 for no effect and ±100 for the full control effect
The depositor's hits bear a star; u = inconclusive; x = no result given; [ ] = remark or other dose. Only some compounds are listed: those with a hit (about 13% of all), similar ones and a draw of the others.

SMILES	HCV inhibitor	FMDV antiviral	Lassa entry inh	Cycloheximide cs	Shiga toxin inh	MARV entry inh
Cc1cc(C)cc(N2C(=O)NC(=O)/C(=C\c3cccn3-c3ccc(Cl)cc3)C2=O)c1	21%	8.9µM*	u	11	14	u
COc1ccc(C)cc1Nc1n[n+](-c2ccccc2)c(-c2ccc(NC(C)=O)cc2)s1	0%	-3%	x	2	0	x
O=C(Cn1nnc2ccccc21)OCc1ccccc1	11%	10%	x	10	-2	x
CC(=O)c1coc2ccc(OCC(=O)O)cc12	10%	-16%	2%	-5	-1	-3%
CCc1ccc(NC(=S)Nc2ccc3cn[nH]c3c2)cc1	-20%	40%	u	14	50*	u
CN1CCN(S(=O)(=O)NC[C@H]2O[C@@H](n3cnc4c(N)ncnc43)[C@H](O)[C@@H]2O)CC1	23%	6%	x	x	x	x
COc1ccccc1CN1CCN(Cc2nc(-c3ccc(C)cc3)oc2C)CC1	u	-24%	x	1	-4	x
Clc1nc(-c2ccccc2)cc(-c2ccccc2)n1	u	-22%	-12%	17*	17	u
O=C(NCC1OCCc2ccccc21)c1ccc(NC(=O)c2ccccc2Cl)cc1 (configuration not stated)	u	14µM*	u	10	1	7.9µM*
CCC(C)(C)C(=O)Nc1nnc(CCc2ccccc2)s1	3%	40%	x	39*	80*	x
Cc1cc(O)cc(C)c1C=Cc1cncc(C(=O)OC(C)(C)C)c1	x	x	0.79µM*	x	x	x
O=C(CCCN1C(=O)/C(=C\c2cccs2)SC1=S)Nc1ccccn1	25µM*	4%	-28%	-3	-9	-11%[46.1 µM]
CC(=O)N1c2ccc(S(=O)(=O)NCC3CCC(C(=O)Nc4cccc(C)n4)CC3)cc2CC1C (configuration not stated)	u	22µM*	u	-14	2	u
O=C(NCCN1CCC(n2c(=O)[nH]c3ccccc32)CC1)c1ccc(F)cc1	x	-1%	x	x	x	x
COc1ccc(N2CCN(c3ncnc4c3cnn4-c3ccc(C)c(Cl)c3)CC2)cc1	x	-1%	20%[46.1 µM]	x	x	x
N#Cc1ccsc1NC(=O)c1cccc(-n2cnnn2)c1	u	28%	x	10*	26	2%[46.1 µM]
Cc1ccc(C(=O)N2CCc3ccccc32)o1	9%	-17%	u	57*	98*	u
Cc1ccc(CNC(=O)Nc2ccccc2)c(C)c1	u	47%	-27%	31*	64*	u
CCN(CC)CCn1c(NC(=O)c2ccc(Cl)cc2)nc2ccccc21	u	x	u	19*	20	u
Cc1cc(N2CCCCC2)nc(SCC(=O)c2ccccc2)n1	u	23%	-25%	34*	73*	u
COc1ccccc1N=Nc1c(C)[nH][nH]c1=O	-28%	14%	-11%	11	35	8%
CCOC(=O)C1(Cc2cccc(OC)c2)CCCN(C(=O)c2cc(C)on2)C1 (configuration not stated)	x	37%	1%	37*	92*	8%
CCN(CC)CCC(c1ccc2c(c1)OCO2)c1c(OC)cc(OC)c2c(C)cc(=O)oc12 (configuration not stated)	x	x	x	9	-13	x
Cc1cccc(C(=O)NNC(=O)c2ccc(NC(=O)C(C)(C)C)cc2)c1	17%	8%	x	30*	39*	x
CCOc1cc([N+](=O)[O-])cc2c1C(=O)Nc1ccccc1O2	u	0%	x	25*	30	x
SMILES	HCV inhibitor	FMDV antiviral	Lassa entry inh	Cycloheximide cs	Shiga toxin inh	MARV entry inh
CC(C)(C)OC(=O)NN1CC(=O)N2Cc3ccccc3C[C@@H]2C1=O	7%	-2%	x	-2	-6	x
CCCCc1ccc(NC(=O)c2cccn(Cc3ccc(Cl)cc3)c2=O)cc1	x	0%	4%[46.1 µM]	x	x	x
CS(=O)(=O)Nc1ccc(C(=O)Nc2ccccc2-c2ccccc2)cc1	0%	-14%	x	-1	x	x
O=C(O)c1ccccc1-c1nnc2c(Cl)cc(C(F)(F)F)cn12	6%	6%	x	-5	-6	x
COC(=O)c1sccc1NC(=O)Cc1ccc(Br)cc1	-16%	18%	u	26*	32*	u
O=C(C[n+]1ccccn1)c1ccccc1	-4%	29%	30%	15*	40*	8%
COc1ccc(CN2CCN(C(=O)c3ccc(F)cc3)CC2)c(OC)c1	4%	-13%	x	4	x	x
CC(C)c1nnc(NC(=O)c2cccc(-n3cnnn3)c2)s1	10%	14%	11%	-3	-5	u
O=C(Nc1ccc(C(=O)O)cc1)/C(=C\c1ccc2c(c1)OCO2)NC(=O)c1ccc(Br)cc1	1%	-12%	1%	39*	-5	u
O=C(Cc1cccs1)Nc1ccc(Cl)c(S(=O)(=O)N2CCOCC2)c1	u	-17%	u	x	x	u
C#CCOCCOCCOCCNc1nc(N2CCN(C(=O)[C@H](CCCCN)n3cc([C@@H](N)CC(C)C)nn3)CC2)nc(N2CCN(C(=O)[C@H](Cc3ccc(O)cc3)n3cc([C@@H](N)CC(C)C)nn3)CC2)n1	16%[8.37 µM]	-2%	x	-1	-6	x
COCC(=O)N1CCC(Oc2ccc(C(=O)NCCc3ccncc3)cc2)CC1	17%	-6%	-10%	5	-9	u
CCC(=O)c1ccc(N2CCN(C(=O)c3ccccc3Br)CC2)c(F)c1	8%	u	-1%	-2	-11	u
COc1ccc(C(=O)CSc2nc(C)cc(C)n2)cc1C	u	12%	x	6	12	x
COc1ccc(CN2C[C@@H](CO)O[C@@H](n3cnc4c(NCc5ccncc5)ncnc43)C2)cc1	x	-10%	x	x	x	x
Nc1ccccc1SC/C=C/CSc1ccccc1N	u	0%	-22%	37*	68*	24%
Cc1cc(OCC(=O)N2CCCCCC2)ccc1[N+](=O)[O-]	-3%	28%	6%	43*	17	u
O=C(Nc1ccccn1)c1cc2ccccc2o1	-10%	x	4.6µM*	-2	-7	u
CC(=O)Nc1ccc(NC(=O)CCn2cnnn2)cc1	21%	-4%	x	-2	11	-1%[46.1 µM]
O=C(Nc1nnc(-c2ccccc2SCc2ccccc2F)s1)Nc1ccccc1F	25%	1%	1%	-3	-10	u
O=C(Nc1ccc(CN2CCOCC2)cc1)c1cc(Br)ccc1Cl	-12%	-9%	x	3	10	x
CCc1ccc(O)c(-c2cc(C(=O)Nc3cccnc3)[nH]n2)c1	u	-15%	x	28*	93*	x
CC(C)c1ccc(NC(=O)C(c2ccccc2)N2CCN(C(=O)c3ccco3)CC2)cc1 (configuration not stated)	-7%	38%	15%	55*	125*	-22%[46.1 µM]
CC(C)COc1ccc(C(=O)Nc2ccc(S(=O)(=O)Nc3ncccn3)cc2)cc1	x	16%	11%[46.1 µM]	x	x	x
CCn1c(Nc2ccccc2Cl)nc2ccccc21	-23%	-2%	2%	16	33	-13%[46.1 µM]
O=C1CCC(C(=O)N2CCSCC2)CN1CCc1ccccc1 (configuration not stated)	9%	-5%	x	2	23	x
CCOc1ccccc1CNc1nc2ccccc2n1C	4%	-3%	x	7	10	x
